Experimental findings from ChEMBL document CHEMBL4513216, “Probing the Open Global Health Chemical Diversity Library for Multistage-Active Starting Points for Next-Generation Antimalarials” (ACS Infect Dis, 2020) are described below.

SMILES strings stand for the structures. Among all 69,000 compounds or so, about 8,600 (12%) showed an effect of 50% or more. Only a selection was taken, and strong results are over-represented in it overall.

This assay relates to Plasmodium berghei. Briefly: Screen against P. berghei liver stage (PbLuc), transformed with Luciferase, at 10uM. It counts as functional, HepG2. As to conditions: tested at 10 uM.
In the case of `CN(C)CCN1CCO[C@H]2CN(C(=O)c3ccsc3)C[C@H]21`, the INHIBITION is 6.67%.
In the case of `Nc1ccncc1-n1cc(CCO)cn1` it was 33.3%.
In the case of `N#Cc1cccc(S(=O)(=O)N2CCCCC2CCN2CCCC2)c1` (stereo not drawn) it was 51.3%; in that of `CC1CCCN(c2ncc(-c3ccccc3F)c(-c3nccn3C)n2)C1` (stereo not drawn), 75.45%; in that of `CCCN1CCC2(Cc3ccccc3NC2=O)C1` (stereo not drawn), 36.2%.
In the case of `Cc1cc(C)n(C2CN(CC(=O)N(C)Cc3cnn(C)c3)C2)n1` it was 32.9%; in that of `COc1cccc(C(C(=O)O)N2CCSCC2)c1F` (stereo not drawn), 17%; in that of `CC1CN(C)CCN1C(=O)c1ccn(-c2ccccc2Cl)n1` (stereo not drawn), -25.6%.
`Nc1cc(-c2cccs2)nn(CC(=O)NCC2CCCCC2)c1=O`: the INHIBITION was determined as 6.32%.
For `CC(NC(=O)N(C)CCCOc1ccccc1)c1nncn1C` (stereo not drawn), the INHIBITION is given as 0.914%.
In the case of `CCS(=O)(=O)N1C[C@H]2CN(Cc3ccc(OC)cc3)C(=O)[C@H]2C1` it was -12.2%.
In the case of `Cc1cc(CN2CC[C@H]3C[C@@H](c4nccs4)O[C@@H]3C2)no1` it was 57.9%.
As for `O=C(NCCc1csc(-c2ncccn2)n1)c1cnn2c1CCCC2`, the INHIBITION is recorded as -52.5%.
On to `O=C(Cc1c(F)cccc1Cl)N1CCC(Nc2cccnn2)CC1`, for which the INHIBITION was -8.225%.
Consider `Cn1nc(N2CCCC(C(=O)Nc3nc4ccccc4[nH]3)C2)ccc1=O` (stereo not drawn), for which the INHIBITION was 51%.
In the case of `CC(C)CNc1nccc(-c2cnc3sc(Cl)cn3c2=O)n1` it was 2.6%; in that of `CCc1c(C)sc2c1c(N)nc(=O)n2CCCN(C)C`, -11.9%.
In the case of `O=C(CC1CC1)N[C@@H]1CN(Cc2ccco2)C[C@@H]2CCCO[C@@H]21` it was -2.17%; in that of `Cc1cnc(N2CCC[C@@H]3CN(CC(=O)N(C)C)C[C@@H]32)nc1`, 52.3%.
Consider `CN1CCN(C(=O)c2cnc3c(cnn3C3CCCC3)c2)CC1`, for which the INHIBITION is listed as 24.8%.
For the molecule `CC(=O)NCc1noc2c1CN(CCN1CCCC1)CC2`, the INHIBITION is reported as 39.3%.
In the case of `Cc1ccc(C(CNCc2ncc[nH]2)N2CCOCC2)s1` (stereo not drawn) it was 60.3%; in that of `CCCC1COCCN1Cc1ccc(S(=O)(=O)NC)cc1` (stereo not drawn), -6.39%; in that of `CNC(=O)C1CN(c2cc(C)ncn2)CCN1Cc1ccccc1` (stereo not drawn), -42%.
For the molecule `COC(=O)CC(c1ccc(OC)c(O)c1)c1oc(C)cc(=O)c1O` (stereo not drawn), the INHIBITION was found to be 3.31%.
Take `Cc1cc(C(=O)N2CCCC(C)C2)ccc1NCC(=O)N1CCOCC1` (stereo not drawn): the INHIBITION is recorded as -47.6%.
Under `CCn1cc(CN2CCN(CC(O)c3ccc(C)cc3C)CC2)cn1` (stereo not drawn) stands 5.11%.
Under `OCCn1cc(CN2CCN(CCOc3ccccc3)CC2)cn1` stands 37.5%; under `COC(=O)CSCc1noc(-c2ccc(Cl)cc2)n1`, 46.6%.
On to `c1cnnc(N[C@@H]2CC[C@@H]3CN(Cc4ccc5[nH]ccc5c4)C[C@@H]32)c1`, for which the INHIBITION is reported as 27.2%.
Under `CN1CCN(CCCNC(=O)CCc2nc3cc(Br)cnc3[nH]2)CC1` stands 38.9%; under `Oc1cc(C2CCCCN2Cc2cccs2)nc(-c2ccncc2)n1` (stereo not drawn), 19.25%.
In the case of `CCc1c(C)nc2cc(-c3nccn3C)nn2c1N1CCCC(CO)C1` (stereo not drawn) it was 10.62%.
In the case of `O=C(Nc1ccccc1)C1CN(Cc2ccsc2)CC12CCOCC2` (stereo not drawn) it was -3.12%; in that of `CS(=O)(=O)N1CCOCC12CCN(Cc1ccc(F)cc1)CC2`, 57.3%.
With `Cc1cc(-c2nn3c(C4CC4)nnc3s2)on1`, the INHIBITION was -6.47%.
Take `Cc1nc(C(=O)N2CCN(S(C)(=O)=O)CC2)c(-c2ccccc2Cl)s1`: the INHIBITION is listed as 23%.
Turning to `Cc1nn(C)cc1C1SCC(=O)Nc2c1c(O)nn2C(C)C` (stereo not drawn), the INHIBITION was 30.5%.
As to `Cc1ccc(CN2CCOCC2c2[nH]ncc2C)cn1` (stereo not drawn), the INHIBITION was 13.635%.
Take `Cc1noc(C(C)C)c1C(=O)N1CCC(n2cccn2)CC1`: the INHIBITION came to 26.5%.
In the case of `Cc1cccc(-c2nc(N)nc3c2CN(C(=O)c2ccncn2)C3C)c1` (stereo not drawn), the INHIBITION is 19.9%.
As for `CC(C)NC(=O)C1CCN(c2nc3nc[nH]c(=O)c3s2)CC1`, the INHIBITION is 4.35%.
With `Cc1ccoc1C(=O)N1CCCN(Cc2cnn(C)c2)CC1`, the INHIBITION is 15.6%.
In the case of `N#Cc1c(Cl)nsc1NCc1ccc(N2CCSCC2)cc1` it was 59.5%.
Consider `Cc1cc(C(=O)N2CC[C@H]3[C@H]2CCN3S(C)(=O)=O)c(C)o1`, for which the INHIBITION came to 39.4%.
Under `CCOc1ccccc1C(CC(=O)Nc1ncc(C)s1)NC(C)=O` (stereo not drawn) stands 39.3%; under `c1coc(CN2CCO[C@@]3(CCC[C@@H]3COCc3nccs3)C2)c1`, 53.2%.
As for `O=C(Nc1ccccc1F)C1CSCN1C(=O)CCc1ccco1` (stereo not drawn), the INHIBITION is listed as -39.2%.
In the case of `Cc1nn(C)c(N(C)C)c1CNCC(O)COc1ccccc1` (stereo not drawn) it was -56.9%; in that of `CC1CCCCN1Cc1ccc(-c2ccccc2C(=O)O)cc1` (stereo not drawn), 25.3%; in that of `O=C(NCCn1ccnc1)c1ccn(-c2ccccc2F)n1`, 7.27%.
In the case of `Cc1ccc(CC(=O)N2CC[C@@H]3NC(=O)CC[C@@H]32)cc1` it was 58.5%; in that of `CNC(=O)[C@@H]1CN(C(=O)C2CCC2)C[C@H]1c1ccnc(N2CCCC2)n1`, -33.3%.
